PMK inhibit: S. pneumoniae PMK inhibition | purified PMK, PK/LDH-coupled NADH absorbance 340 nm | inhibition, % at 10 µM | actives 0.49% (n = 65,000);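 active = top-ranked compounds by inhibition in the single 10 µM screen, taking a fixed number of the strongest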;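 note: 0% = full reaction with DMSO carrier and 100% = background rate without enzyme reaction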
Abs 340nm: compound absorbs light at 340 nm; compound absorbance at 340 nm, fold over control; fold change at 10 µM; 65,000 tested, under 10 active;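 active = at 10 µM dose, initial 340 nm absorbance at least 2 fold that of control wells; inactive = change under 2 fold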;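 note: initial absorbance extrapolated from kinetic A340 decline of NADH oxidation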
NADH coupling: inhibitors of enzymes used to reach an NAD/NADH endpoint. coupled PK/LDH NADH assays, four targets. IC50, µM (doses to about 10 µM), for the others: at the top dose inhibition. actives 0.02% (n = 65,000);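 active = single-dose screening hits from any of four coupled enzyme assays that gave an IC50 when retested across doses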;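 note: the DPM-DC format reads NADH fluorescence rather than 340 nm absorbance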
Autofluor 339: intrinsic fluorescence of library compounds, ex339/em460 – biochemical, MLSMR library, data from DPM-DC assay, artefact control, profiling panel | compound autofluorescence, ex339/em460 nm, NADH buffer; hits give high values; 1 = no-compound wells, NADH background | fluorescence fold increase at 10 µM | actives 5.5% (n = 65,000) | AID 709;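 active = at 10 µM, mean starting fluorescence two-fold or more over control wells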;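 note: signal is the first read of a kinetic run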
Spn DPM-DC inh: blocks S. pneumoniae diphosphomevalonate decarboxylase; purified DPM-DC, PK/LDH coupled NADH fluorescence; actives 0.49% (n = 65,000); calls only at 10 µM;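 active = the 320 compounds with the highest percent inhibition in the single-dose primary screen, excluding strongly autofluorescent ones, cut at about 32% in these data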;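 note: kinetic rate of NADH fluorescence loss reporting ADP formed by the decarboxylase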
MK inhibit: blocks S. pneumoniae mevalonate kinase; purified MK, PK/LDH-coupled NADH absorbance 340 nm; inhibition, % at 10 µM; actives 0.48% (n = 65,000);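 active = ranked among the strongest by inhibition in the single 10 µM screen, a fixed top-ranked set picked for dose follow-up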
Numbers without * were called inactive; i = inactive; . = not tested or not shown; + = active, no number. Only some compounds are listed: those with a hit (about 6.8% of all), similar ones and a draw of the others.

SMILES	PMK inhibit	Abs 340nm	NADH coupling	Autofluor 339	Spn DPM-DC inh	MK inhibit
O=C(c1ccco1)N1CCN(C2CCCC2)CC1	6	1.1	19%	1.1	i	50*
Cn1cc(C(=O)NCCN2CCN(c3ccccc3F)CC2)c2c3ccccc3n(C)c2c1=O	8	1.1	11%	3.5*	i	2
CCc1cc(N2CCOCC2)cc2c1[nH]c1ccccc12	3	1	6%	4*	.	9
CC(=O)N1CCCc2cc(S(=O)(=O)NC(C(=O)NCc3ccc(C)cc3)C(C)C)ccc21 (stereo not drawn)	12	0.98	7%	1.1	i	8
Cc1occc1-c1nnc(SCC(=O)N2CCN(c3ccccc3F)CC2)n1C	12	1	5%	0.99	i	4
CCN(CCO)c1ccc(-n2c(N)c(C(=O)OC)c3nc4ccccc4nc32)cc1	19	1.1	6%	1.1	i	0
COC(=O)C1=CN(CCCN2CCCC2=O)C=C(C(=O)OC)C1c1cccs1	8	1	6%	4.8*	.	4
Cc1occc1-c1nnc(SCC(=O)N2CCOCC2)n1Cc1ccco1	27*	0.96	4%	1	i	9
CCCCNC(=O)c1ccc2c(c1)N(CC)C(=O)c1ccccc1S2(=O)=O	0	1	1%	1.1	i	3
COc1ccc(OC)c2[nH]c(=O)c(CCNC(=O)C3CCCCC3)cc12	13	1	5%	1.3	i	0
CCc1ccccc1OCCCCN1CCCC1	3	1	8%	1	i	71*
COCCN(CCOC)Cc1c(O)ccc2c3c(c(=O)oc12)CCC3	19	1.2	14%	2*	.	9
Cc1cc(C)nc(N2CCC(C(=O)Nc3cccc(C(F)(F)F)c3)CC2)n1	17	0.98	8%	1.2	i	5
CCc1cc(=O)oc2cc(OC(C)=O)cc(OC(C)=O)c12	0	1	2%	2.4*	.	7
Cc1ccccc1NC(=O)CN(C)S(=O)(=O)c1cccc2cccnc12	13	1	6%	1.1	i	6
CCN(CC)CCN(Cc1cc2cc(C)ccc2[nH]c1=O)C(=O)Nc1ccccc1OC	11	1	6%	1.2	i	5
O=C(CSc1nccc2ccccc12)N1CCN(c2ccccn2)CC1	0	1.1	2%	1.1	i	6
O=C(CSc1nc2[nH]ncc2c(=O)n1-c1ccccc1Br)NCc1ccco1	11	0.99	3%	1	i	8
COC(=O)c1cc2nc(-c3ccc(OC)cc3)cc(C(F)(F)F)n2n1	0	1	6%	2.2*	.	11
COc1ccccc1C(=O)NCCc1nc2ccccc2n1C	0	1	9%	1	i	+
COc1ccc2c(c1)cc(C(=O)O)n2C	17	1	15%	2.5*	i	0
COc1ccc(OC)c(-c2cc(C(=O)Nc3cccc(Cl)c3)no2)c1	13	1.1	8%	4.3*	.	2
O=C(Nc1ccccc1C(=O)NCc1ccco1)c1ccco1	12	1	4%	1.1	i	0
COc1ccc2nc(S(=O)Cc3ncc(C)c(OC)c3C)[nH]c2c1 (stereo not drawn)	1	0.99	8%	1.8	i	9
CCOC(=O)C1=C(C)Nc2ccccc2N=C1NC(=O)CCCN1C(=O)c2ccccc2C1=O	27*	0.99	10%	1.1	i	2
SMILES	PMK inhibit	Abs 340nm	NADH coupling	Autofluor 339	Spn DPM-DC inh	MK inhibit
COCCn1nnnc1C(c1ccc(Cl)cc1)N1CCSCC1 (stereo not drawn)	1	1.1	4%	1.1	i	9
COc1cccc2cc(-c3cn4cccc(C)c4n3)c(=O)oc12	0	1.1	0%	1.7	i	0
CC1(C)C(=O)C2(CCCCC2)C(=O)OC1c1ccc(O)cc1 (stereo not drawn)	0	1.1	1%	1.1	i	1
COc1ccc2c(c1)c(=O)oc1cc(OCC(=O)NC3CC3)ccc12	4	1.1	6%	3.7*	.	7
CNC(=O)c1cc2cc(OC)ccc2oc1=N	0	1.1	4%	2.5*	i	0
Clc1ccc(-n2nnnc2Sc2ncnc3sccc23)cc1	14	0.98	3%	1	i	4
COC(=O)c1[nH]c2ccc(C)cc2c1NC(=O)Nc1ccccc1OC	10	1.1	10%	2.6*	i	10
COc1ccc(N(C)S(=O)(=O)c2cccc(C(=O)NC3=NCCS3)c2)cc1	7	0.97	6%	1.1	i	10
Cc1coc2c(C)c3oc(=O)c4c(c3cc12)CCCC4	2	1	1%	1.3	i	0
Cc1cc(-c2ccc(Cl)cc2)n2nc(N)nc2n1	0	1.1	2%	3.6*	.	4
COc1cccc(Oc2c(C)oc3c(CN4CCOCC4)c(O)ccc3c2=O)c1	13	1.1	11%	3.8*	.	8
C=CCn1c(COc2ccc(Cl)cc2)nnc1SCC(=O)N1CC(=O)Nc2ccccc21	18	1	3%	1.1	i	6
Cc1cc(N2CCOCC2)nc2ccc(NC(=O)CCC(=O)N3CCCC(C)C3)cc12 (stereo not drawn)	6	1.1	7%	4.8*	.	7
Nc1c(C(=O)NC2CCCCC2)c2nc3ccccc3nc2n1/N=C/c1ccco1	13	1.1	11%	3.7*	.	9
N#CC1=C2C=CC=CN2CC1=O	9	1	8%	2.3*	.	6
CCOc1cc2[nH]c(=O)n(CCCC(=O)NCc3ccco3)c(=O)c2cc1OCC	5	1	6%	2.3*	i	1
O=c1[nH]c2ccccc2nc1Cc1ccccc1	1	1	12%	1.6	i	13
CCc1cc(=O)oc2cc(OCc3nn[nH]n3)ccc12	11	1.1	11%	3*	i	6
CN(C)c1ccc(-c2nn3c(-c4ccncc4)nnc3s2)cc1	0	1.1	3%	1.3	i	4
CN(C)c1nc(OCC(=O)NC(C)(C)C)nc(N(C)C)n1	7	1	6%	1.1	i	8
O=C(NCc1cccnc1)c1cnn2ccccc12	4	1.1	3%	1.2	i	5
O=C1c2ccccc2S(=O)(=O)N1CCOc1ccc(F)cc1	9	1	3%	1	i	0
CCC(C)Sc1nnc(Cc2cc(=O)[nH]c(=O)[nH]2)n1-c1ccc(F)cc1 (stereo not drawn)	7	1.1	4%	1.1	i	6
CCN1C=C(C(=O)OC)C(c2cccc(C)c2)C(C(=O)OC)=C1	0	1.1	2%	2.2*	.	3
Cc1ccc(OCC(=O)N2CCC(N3CCCCCC3)CC2)cc1	0	1	15%	1.1	i	41*

Source: PubChem BioAssay (SRMLSC)
